Several values for one entry are separate records, joined by “and”; a condition that tells them apart may be missing. Identical values can stand only once. Activity calls are given as the source filed them. Rule for the calls: active = hit-call score of the fitted dose curve at least 0.9, where 1 is the maximum; inactive = score below 0.9.
Biological target: human CYP3A5, CYP3A5 (gene 1577) (UniProt P20815)
Assay: NVS_ADME_hCYP3A5: NovaScreen (NVS) CYP450-related Enzyme Activity (ADME) Assay for human CYP3A5
Description: NVS_ADME_hCYP3A5 is a biochemical, single-readout assay that uses extracted gene-proteins in a cell-free assay. Measurements were taken 0.5 hour after chemical dosing in a 96-well plate.NVS_ADME_hCYP3A5 is one of one assay component(s) measured or calculated from the NVS_ADME_hCYP3A5 assay. It is designed to make measurements of enzyme activity, a form of enzyme reporter, as detected with fluorescence intensity signals by Fluorescence technology.Data from the assay component NVS_ADME_hCYP3A5 was analyzed into 1 assay endpoint. This assay endpoint, NVS_ADME_hCYP3A5, was analyzed in the positive analysis fitting direction relative to Acetonitrile as the negative control and baseline of activity. Using a type of enzyme reporter, loss-of-signal activity can be used to understand changes in the enzymatic activity as they relate to the gene CYP3A5. Furthermore, this assay endpoint can be referred to as a primary readout, because this assay has produced […] where this one serves a enzymatic activity function. To generalize the intended target to other relatable targets, this assay endpoint is annotated to the cyp intended target family, where the subfamily is xenobiotic metabolism. […]

Sequence of human CYP3A5, CYP3A5 (gene 1577) (P20815 whole entry, looked up): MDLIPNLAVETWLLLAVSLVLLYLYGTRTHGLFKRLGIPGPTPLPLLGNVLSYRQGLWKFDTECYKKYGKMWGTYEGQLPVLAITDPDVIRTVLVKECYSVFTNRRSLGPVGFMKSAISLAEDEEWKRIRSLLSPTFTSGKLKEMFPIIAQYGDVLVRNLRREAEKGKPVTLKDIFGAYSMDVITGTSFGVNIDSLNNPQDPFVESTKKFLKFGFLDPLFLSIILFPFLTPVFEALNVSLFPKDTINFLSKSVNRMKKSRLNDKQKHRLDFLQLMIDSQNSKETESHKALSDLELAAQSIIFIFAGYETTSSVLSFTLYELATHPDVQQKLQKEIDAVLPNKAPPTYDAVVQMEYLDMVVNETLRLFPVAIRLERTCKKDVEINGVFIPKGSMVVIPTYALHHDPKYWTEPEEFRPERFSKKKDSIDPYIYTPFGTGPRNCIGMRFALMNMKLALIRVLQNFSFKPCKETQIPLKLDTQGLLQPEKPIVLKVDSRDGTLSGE

In the case of `C#C[C@]1(O)CC[C@H]2[C@@H]3CCc4cc(O)ccc4[C@H]3CC[C@@]21C`, the AC50 is reported as 1.84 µM (active) and 3.89 µM (active) and 1.71 µM (active).

Source: PubChem BioAssay AID2283109 (EPA ToxCast)
